Laboratory results from PubChem BioAssay AID1159580 (chemical genetic matrix, 2015).
“And” between values parts separate entries of the source, which are not always exact repeats. Equal values may be shown once. In all, about 5,500 compounds went through this assay and about 2,000 (36%) were called active. Inconclusive results (about 18%) are left out. No stated cut-off is given here; in the data, active means normalized growth mostly below about 0.91 (no sharp cut-off); inconclusive means no clear call, values can overlap the other calls; inactive means mostly above about 0.92. The list shows a part of the results.

Test: chemical genetic growth profiling, strain panel (AID 1159580);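 further: tested at 20 µM; growth read once vehicle control cultures reached saturation at 30 °C; 1 = growth at the plate median or of vehicle wells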
Settings: S. cerevisiae deletion strains, growth OD

Measured: normalized growth

C=C1CCC2C(CC2(C)C)C(=O)CCC1O (stereo unspecified)
inactive: locus YAL013W, strain DEP1, stronger effect = lower value 0.984 | locus YAL021C, strain ccr4, stronger effect = lower value 0.94 | locus YAL026C, strain drs2, stronger effect = lower value 0.996 | locus YAL030W, strain snc1, stronger effect = lower value 1 | locus YBL061C, strain skt5, stronger effect = lower value 0.999 | locus YBR009C, strain hhf1, stronger effect = lower value 0.987 | locus YBR021W, strain FUR4, stronger effect = lower value 1.02 | locus YBR023C, strain chs3, stronger effect = lower value 0.986 | locus YBR171W, strain sec66, stronger effect = lower value 1 | locus YBR229C, strain ROT2, stronger effect = lower value 1.01 | locus YBR231C, strain swc5, stronger effect = lower value 1.01 | locus YBR279W, strain paf1, stronger effect = lower value 0.995 | locus YCL011C, strain gbp2, stronger effect = lower value 0.984 | locus YCL016C, strain dcc1, stronger effect = lower value 0.983 | locus YCL029C, strain bik1, stronger effect = lower value 1 | locus YCL061C, strain MRC1, stronger effect = lower value 0.993 | locus YCL069W, strain vba3, stronger effect = lower value 0.999 | locus YCR088W, strain abp1, stronger effect = lower value 0.993 | locus YDL005C, strain med2, stronger effect = lower value 0.991 | locus YDL035C, strain GPR1, stronger effect = lower value 1 | locus YDL040C, strain nat1, stronger effect = lower value 1 | locus YDL074C, strain BRE1, stronger effect = lower value 1 | locus YDL101C, strain DUN1, stronger effect = lower value 1.03 | locus YDL134C, strain PPH21, stronger effect = lower value 1.04 | locus YDL185W, strain tfp1, stronger effect = lower value 1.03 | locus YDL192W, strain arf1, stronger effect = lower value 0.992 | locus YDR001C, strain nth1, stronger effect = lower value 0.976 | locus YDR069C, strain doa4, stronger effect = lower value 0.981 | locus YDR101C, strain arx1, stronger effect = lower value 0.995 | locus YDR137W, strain rgp1, stronger effect = lower value 0.985 | locus YDR159W, strain sac3, stronger effect = lower value 1.06 | locus YDR162C, strain NBP2, stronger effect = lower value 1.01 | locus YDR195W, strain ref2 0.968 | locus YDR297W, strain sur2, stronger effect = lower value 1.01 | locus YDR318W, strain mcm21, stronger effect = lower value 1 | locus YDR334W, strain swr1, stronger effect = lower value 0.988 | locus YDR335W, strain msn5, stronger effect = lower value 0.985 | locus YDR388W, stronger effect = lower value 1.02 | locus YDR392W, strain spt3, stronger effect = lower value 0.911 | locus YDR502C, strain sam2, stronger effect = lower value 1.04 | locus YEL003W, strain gim4, stronger effect = lower value 1 | locus YEL037C, strain rad23, stronger effect = lower value 0.993 | locus YEL061C, strain CIN8 (second series), stronger effect = lower value 0.993 | locus YEL061C, strain CIN8, stronger effect = lower value 1.02 | locus YER015W, strain faa2, stronger effect = lower value 0.981 | locus YER016W, strain bim1, stronger effect = lower value 1 | locus YER110C, stronger effect = lower value 1.02 | locus YER111C, strain swi4, stronger effect = lower value 0.997 | locus YER155C, strain BEM2 (second series), stronger effect = lower value 1.03 | locus YER155C, strain BEM2, stronger effect = lower value 1 | locus YER167W, strain BCK2, stronger effect = lower value 1 | locus YFR010W, strain ubp6, stronger effect = lower value 0.996 | locus YGL078C, strain dbp3, stronger effect = lower value 1.04 | locus YGL086W, strain mad1, stronger effect = lower value 1.02 | locus YGL167C, strain pmr1, stronger effect = lower value 0.975 | locus YGL173C, strain kem1, stronger effect = lower value 1 | locus YGL227W, strain vid30, stronger effect = lower value 0.985 | locus YGL240W, strain doc1, stronger effect = lower value 1 | locus YGL248W, strain PDE1, stronger effect = lower value 1.05 | locus YGL253W, strain hxk2, stronger effect = lower value 1.02 | locus YGR078C, strain PAC10, stronger effect = lower value 1.02 | locus YGR135W, strain pre9, stronger effect = lower value 1.08 | locus YGR229C, strain SMI1, stronger effect = lower value 0.945 | locus YGR252W, strain gcn5, stronger effect = lower value 1.08 | locus YHR013C, strain ard1, stronger effect = lower value 0.978 | locus YHR027C, strain rpn1, stronger effect = lower value 1 | locus YHR030C, strain SLT2, stronger effect = lower value 1.02 | locus YHR079C, strain IRE1 (second series), stronger effect = lower value 1.01 | locus YHR079C, strain IRE1, stronger effect = lower value 1.03 | locus YHR094C, strain hxt1, stronger effect = lower value 1.01 | locus YHR129C, strain ARP1, stronger effect = lower value 1.01 | locus YHR142W, strain chs7, stronger effect = lower value 0.979 | locus YHR200W, strain rpn10, stronger effect = lower value 1.03 | locus YIL066C, strain RNR3, stronger effect = lower value 1.02 | locus YIL073C, strain SPO22, stronger effect = lower value 1.09 | locus YIL125W, strain kgd1, stronger effect = lower value 1.01 | locus YIR030C, strain dcg1, stronger effect = lower value 1.01 | locus YJL092W, strain hpr5, stronger effect = lower value 0.988 | locus YJL095W, strain BCK1 (second series), stronger effect = lower value 0.987 | locus YJL095W, strain BCK1, stronger effect = lower value 1.08 and 1.04 | locus YJL115W, strain asf1, stronger effect = lower value 0.961 | locus YJL129C, strain trk1, stronger effect = lower value 0.984 | locus YJL134W, strain LCB3, stronger effect = lower value 1.01 | locus YJL154C, strain vps35, stronger effect = lower value 0.99 | locus YJL164C, strain tpk1, stronger effect = lower value 0.963 | locus YJL166W, strain qcr8, stronger effect = lower value 0.993
